These results are taken from PubChem BioAssay (EPA / NIEHS).

Read-out in assay [1]: TIMP metallopeptidase inhibitor 1 (TIMP1), TIMP1 (gene 7076)
Nature of the assay: BSK_hDFCGF_TIMP1: BioMAP Diversity Plus: hDFCGF Assay for TIMP metallopeptidase inhibitor 1 (TIMP1) Biomarker Activity (AID 2283062). The settings on record: primary human foreskin fibroblasts; actives raise or lower the signal. Summed up:
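Bidirectional curve fitting against DMSO baseline yielded this endpoint, based on ELISA detection of TIMP-1 in primary human foreskin fibroblasts exposed to compound for 24 h.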

Read-out in assay [2]: Monokine induced gamma interferon (MIG), CXCL9 (gene 4283)
Briefly: BSK_hDFCGF_MIG: BioMAP Diversity Plus: hDFCGF Assay for Monokine induced gamma interferon (MIG) Biomarker Activity (AID 2283063). The note with it: primary human foreskin fibroblasts; actives raise or lower the signal. The gist of the method: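 Endpoint derived by bidirectional fitting relative to DMSO; MIG quantified via ELISA in primary human foreskin fibroblasts harvested 24 h after dosing.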

Read-out in assay [3]: Matrix Metallopeptidase 1 (MMP1), MMP1 (gene 4312)
Nature of the assay: BSK_hDFCGF_MMP1: BioMAP Diversity Plus: hDFCGF Assay for Matrix Metallopeptidase 1 (MMP1) Biomarker Activity (AID 2283064). The settings on record: primary human foreskin fibroblasts; actives raise or lower the signal. The gist of the method: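 ELISA read-out of MMP1 from human foreskin fibroblasts (primary skin cells), 24 h post-dose. Gain or loss of signal was fitted bidirectionally versus DMSO negative control; cytotoxicity was checked by SRB in parallel cultures.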

Read-out in assay [4]: Vascular cell adhesion molecule 1 (VCAM1), VCAM1 (gene 7412)
Nature of the assay: BSK_hDFCGF_VCAM1: BioMAP Diversity Plus: hDFCGF Assay for Vascular cell adhesion molecule 1 (VCAM1) Biomarker Activity (AID 2283065). The note with it: primary human foreskin fibroblasts; actives raise or lower the signal. Summed up:
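Measured after 24 h chemical treatment of primary human skin fibroblasts, VCAM-1 was detected by ELISA and concentration-response analysed in both directions versus DMSO vehicle.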

Read-out in assay [5]: Plasminogen activator inhibitor-1 (PAI1), SERPINE1 (gene 5054)
Briefly: BSK_hDFCGF_PAI1: BioMAP Diversity Plus: hDFCGF Assay for Plasminogen activator inhibitor-1 (PAI1) Biomarker Activity (AID 2283066). The settings on record: primary human foreskin fibroblasts; actives raise or lower the signal. The gist of the method: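 PAI-1 levels in human dermal foreskin fibroblasts were quantified by ELISA 24 h after dosing, with gain or loss analysed against DMSO. Overt cytotoxicity was checked by sulforhodamine B total-protein staining in parallel cultures.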

Read-out in assay [6]: Intercellular Adhesion Molecule 1 (ICAM1), ICAM1 (gene 3383)
Nature of the assay: BSK_KF3CT_ICAM1: BioMAP Diversity Plus: KF3CT Assay for Intercellular Adhesion Molecule 1 (ICAM1) Biomarker Activity (AID 2283067). The settings on record: primary human keratinocytes with fibroblasts; actives raise or lower the signal. The gist of the method: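 Bidirectional curve fitting against a DMSO baseline was applied to ICAM-1 ELISA signal from primary human skin co-cultures harvested 24 h after treatment, with SRB staining of parallel wells for overt cytotoxicity.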

Read-out in assay [7]: Interferon-gamma inducible Protein 10 (IP10), CXCL10 (gene 3627)
Briefly: BSK_KF3CT_IP10: BioMAP Diversity Plus: KF3CT Assay for Interferon-gamma inducible Protein 10 (IP10) Biomarker Activity (AID 2283068). The note with it: primary human keratinocytes with fibroblasts; actives raise or lower the signal. Summed up: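 In a primary skin co-culture of keratinocytes and fibroblasts, IP-10 is quantified by ELISA at 24 h after dosing. SRB staining of parallel wells monitors overt toxicity. Curves are fitted both directions against DMSO.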

Assay [8] can be described thus: BSK_KF3CT_SRB: Viability Assessment in the BioMAP Diversity Plus: KF3CT Assay (AID 2283069).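 Note: read 24 h after compound addition.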 The settings on record: primary human keratinocytes with fibroblasts. The gist of the method: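 SRB read-out at 560 nm (0.1% stain, TCA-fixed cells) gauges overt cytotoxicity in a human skin keratinocyte–fibroblast co-culture 24 h post-dosing. Signal change was fitted bidirectionally relative to DMSO control.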

Read-out in assay [9]: Interleukin-1 alpha (IL1a), IL1A (gene 3552)
Nature of the assay: BSK_KF3CT_IL1a: BioMAP Diversity Plus: KF3CT Assay for Interleukin-1 alpha (IL1a) Biomarker Activity (AID 2283070). The settings on record: primary human keratinocytes with fibroblasts; actives raise or lower the signal. Summed up:
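Primary skin co-culture (keratinocytes, foreskin fibroblasts), 24 h exposure; ELISA for IL-1a; bidirectional curve fit vs DMSO.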

Read-out in assay [10]: Transforming growth factor beta 1 (TGFb1), TGFB1 (gene 7040)
Nature of the assay: BSK_KF3CT_TGFb1: BioMAP Diversity Plus: KF3CT Assay for Transforming growth factor beta 1 (TGFb1) Biomarker Activity (AID 2283072). The settings on record: primary human keratinocytes with fibroblasts; actives raise or lower the signal. The gist of the method: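 ELISA quantifies TGF-b1 at 24 h post-dose in a primary human skin co-culture of keratinocytes and fibroblasts, with gain or loss judged against DMSO. Parallel SRB total-protein staining flags overt cytotoxicity.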

Read-out in assay [11]: Matrix Metallopeptidase 9 (MMP9), MMP9 (gene 4318)
Briefly: BSK_KF3CT_MMP9: BioMAP Diversity Plus: KF3CT Assay for Matrix Metallopeptidase 9 (MMP9) Biomarker Activity (AID 2283074). The settings on record: primary human keratinocytes with fibroblasts; actives raise or lower the signal. Summed up: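 ELISA read-out of MMP-9 at 24 h post-dosing in a co-culture of human skin keratinocytes and foreskin fibroblasts. Gain or loss of signal was fitted in both directions against DMSO.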

Read-out in assay [12]: urokinase plasminogen activator (uPA), PLAU (gene 5328)
Nature of the assay: BSK_KF3CT_uPA: BioMAP Diversity Plus: KF3CT Assay for urokinase plasminogen activator (uPA) Biomarker Activity (AID 2283075). The note with it: primary human keratinocytes with fibroblasts; actives raise or lower the signal. Summed up: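 Skin co-culture (keratinocytes + foreskin fibroblasts), human primary; 24 h post-dose; uPA by ELISA; gain/loss fit vs DMSO baseline.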

Read-out in another assay: CD40, CD40 (gene 958)
Briefly: BSK_LPS_CD40: BioMAP Diversity Plus: LPS Assay for CD40 Biomarker Activity (AID 2283076). The note with it: primary human HUVEC with PBMC; actives raise or lower the signal. The gist of the method: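 Using a multiplexed primary human co-culture (umbilical vein endothelium plus PBMC), CD40 was read by ELISA 24 h after dosing, with cytotoxicity tracked by sulforhodamine B staining of parallel cultures and activity fitted bidirectionally versus DMSO.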

Read-out in assay [13]: E-selectin (Homo sapiens) (UniProt P16581)
Briefly: BSK_LPS_Eselectin: BioMAP Diversity Plus: LPS Assay for Eselectin Biomarker Activity (AID 2283077). The settings on record: primary human HUVEC with PBMC; actives raise or lower the signal. Summed up: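 Dose chemical onto LPS-driven HUVEC/PBMC co-culture; after 24 h, run ELISA for E-selectin; fit up- and down-going responses relative to DMSO control.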

Read-out in assay [14]: Interleukin-8 (IL8), CXCL8 (gene 3576)
Briefly: BSK_LPS_IL8: BioMAP Diversity Plus: LPS Assay for Interleukin-8 (IL8) Biomarker Activity (AID 2283078). The settings on record: primary human HUVEC with PBMC; actives raise or lower the signal. Summed up:
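In this LPS system, chemical-treated human umbilical vein endothelium/PBMC co-cultures were harvested at 24 h for IL-8 ELISA.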

Assay [15] can be described thus: BSK_LPS_SRB: Viability Assessment in the BioMAP Diversity Plus: LPS Assay (AID 2283079).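 Note: total protein by sulforhodamine B absorbance as a cytotoxicity measure; measured one day after compound addition.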 The note with it: primary human HUVEC with PBMC. The gist of the method: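 Cytotoxicity endpoint in human endothelial–PBMC co-culture: 24 h exposure, then SRB (0.1%) staining, 560 nm read.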
Read-out in assay [16]: Interleukin-1 alpha (IL1a), IL1A (gene 3552)
Nature of the assay: BSK_LPS_IL1a: BioMAP Diversity Plus: LPS Assay for Interleukin-1 alpha (IL1a) Biomarker Activity (AID 2283080). The note with it: primary human HUVEC with PBMC; actives raise or lower the signal. The gist of the method: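 Primary human HUVEC and PBMC co-culture stimulated with LPS is dosed and harvested at 24 h. Both increases and decreases in ELISA-measured IL-1a are scored relative to DMSO.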

Read-out in assay [17]: Monocyte Chemoattractant Protein-1 (MCP1), CCL2 (gene 6347)
Nature of the assay: BSK_LPS_MCP1: BioMAP Diversity Plus: LPS Assay for Monocyte Chemoattractant Protein-1 (MCP1) Biomarker Activity (AID 2283081). The settings on record: primary human HUVEC with PBMC; actives raise or lower the signal. Summed up:
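Values derive from bidirectional fitting against DMSO of ELISA-measured MCP-1 in a human primary endothelial and mononuclear cell co-culture, 24 h after chemical addition under LPS activation.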

Read-out in assay [18]: TIMP metallopeptidase inhibitor 2 (TIMP2), TIMP2 (gene 7077)
Briefly: BSK_KF3CT_TIMP2: BioMAP Diversity Plus: KF3CT Assay for TIMP metallopeptidase inhibitor 2 (TIMP2) Biomarker Activity (AID 2283071). The note with it: primary human keratinocytes with fibroblasts; actives raise or lower the signal. The gist of the method:
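TIMP-2 measured by ELISA at 24 h in human keratinocyte/fibroblast primary co-cultures exposed to chemicals. Both increases and decreases were fitted against DMSO. Parallel cultures were stained with SRB for total protein as an overt-cytotoxicity check.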

Read-out in assay [19]: C-C motif chemokine 2 (Homo sapiens) (UniProt P13500)
Nature of the assay: BSK_KF3CT_MCP1: BioMAP Diversity Plus: KF3CT Assay for Monocyte Chemoattractant Protein 1 (MCP1/CCL2) Biomarker Activity (AID 2283073). The note with it: primary human keratinocytes with fibroblasts; actives raise or lower the signal. The gist of the method: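 Biomarker MCP-1 is measured by ELISA in primary human keratinocytes co-cultured with foreskin fibroblasts, 24 h after chemical treatment; DMSO serves as the negative control and activity baseline.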

The source made the active and inactive calls. Rule for the calls: active = hit-call score of the fitted dose curve at least 0.9, where 1 is the maximum; inactive = score below 0.9.

E-selectin (Homo sapiens), sequence (P16581 whole entry, looked up): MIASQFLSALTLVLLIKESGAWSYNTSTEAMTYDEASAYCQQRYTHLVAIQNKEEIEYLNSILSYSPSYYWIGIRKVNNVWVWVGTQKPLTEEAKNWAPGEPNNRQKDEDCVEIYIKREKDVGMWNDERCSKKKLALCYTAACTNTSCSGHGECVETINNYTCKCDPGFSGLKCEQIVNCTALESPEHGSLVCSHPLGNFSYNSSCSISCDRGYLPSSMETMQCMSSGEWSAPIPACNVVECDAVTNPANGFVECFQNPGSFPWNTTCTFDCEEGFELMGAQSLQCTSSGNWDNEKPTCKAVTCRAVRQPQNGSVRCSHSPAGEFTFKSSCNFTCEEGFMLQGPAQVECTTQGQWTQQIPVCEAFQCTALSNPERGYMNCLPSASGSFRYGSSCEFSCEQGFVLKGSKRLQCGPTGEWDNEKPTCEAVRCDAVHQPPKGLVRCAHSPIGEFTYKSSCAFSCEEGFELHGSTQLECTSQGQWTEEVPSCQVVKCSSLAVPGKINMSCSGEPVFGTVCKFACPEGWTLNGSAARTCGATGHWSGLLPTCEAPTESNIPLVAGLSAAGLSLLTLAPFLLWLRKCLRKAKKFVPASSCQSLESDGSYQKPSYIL

As for `CC(=O)[C@@]1(O)CC[C@H]2[C@@H]3CCC4=CC(=O)CC[C@]4(C)[C@H]3CC[C@@]21C`, the outcome in assay [1], in assay [2], in assay [3], in assay [4], in assay [5] and in [6] was inactive. The outcome in assay [7], in [8], in assay [9], in assay [10], in assay [11] and in assay [12] was inactive. The outcome is “inactive” in the assay with CD40, CD40 (gene 958); “inactive” in assay [13]; “inactive” in assay [14]; “inactive” in [15]; “inactive” in assay [16]; “inactive” in assay [17].

The AC50 is the concentration giving half of the maximal activity seen. Take `CCCCCCC(CCCCCCCCCCC(=O)OCC(COC(C)=O)OC(C)=O)OC(C)=O` (centres undefined): the outcome in assay [1], in assay [2], in [3], in assay [4], in [6] and in assay [7] was inactive. For the same molecule, the outcome was “inactive” in [9]; “inactive” in [18]; “inactive” in assay [10]; “inactive” in [11]; “inactive” in [12]; “inactive” with CD40, CD40 (gene 958). Further, the outcome in [13], in assay [14], in assay [15], in [16] and in assay [17] was inactive. The AC50 in assay [5] was 818 nM (active).

Consider `COC(=O)CCCC(=O)OC`, for which the result in assay [1], in [2], in assay [4], in [5], in [6] and in assay [7] was inactive. The result in assay [8], in assay [9], in assay [18], in assay [10], in assay [19] and in assay [11] was inactive. For the same molecule, the outcome in assay [12] was “inactive”; in the assay with CD40, CD40 (gene 958) it was “inactive”; in [13], “inactive”; in assay [15], “inactive”; in [16], “inactive”; in assay [17] it was “inactive”.

`NCCOCCOCCN`: the result in [1], in assay [2], in assay [3], in assay [4], in [6] and in assay [7] was inactive. Further, the outcome was “inactive” in [9]; “inactive” in assay [18]; “inactive” in assay [10]; “inactive” in [11]; “inactive” in assay [12]; “inactive” with CD40, CD40 (gene 958). In addition, the outcome in assay [13], in assay [16] and in assay [17] was inactive.
